Measured values reported in PubChem BioAssay.
The source made the active and inactive calls.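 How the source made its calls, unless noted: active means inhibition above 20% together with a positive visual image hit; inconclusive means visual image hit but inhibition not above 20%; inactive means no visual image hit.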 Where a SMILES comes first, the peptide text is derived from it. The star is where a group is joined. Boc = CC(C)(C)OC(=O)*

Legend:
[1] = inhibitors of TNFa-induced NFkB p65 translocation, primary screen, imaging, HUVEC, MLSMR starter and 10KST1 sets (AID 438); settings: HUVEC TNFa-induced p65 nuclear translocation; cell count: measured here: nuclei count (cytotoxicity indicator), at 2.08 µM; inhibition: at 2 µM, stronger effect = higher value, 0% TNFa-plus-vehicle, 100% no-TNFa wells;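 further: compound added about 3h40 before a 20 min TNFalpha stimulation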;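 on inhibition: signal is the nuclear over cytoplasmic p65 intensity ratio per well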
[2] = reduction of polyQ htt aggregates in cells – imaging, exon1htt(103Q)mCFP cells, high-content imaging, primary screen (AID 483;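 active means visual image review flags a hit and inhibition of aggregation exceeds 20%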;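 further: compound exposure lasted 3 days before fixation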;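 on nuclei count: percent of the per-plate median nuclei count of sample wells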); settings: exon1htt(103Q)mCFP cell line, aggregate imaging, at 2 µM; inhibition of aggregation: stronger effect = higher value; nuclei count: measured here: cell count, toxicity
[3] = endothelial E-selectin expression blockers – imaging, HUVEC, immunofluorescence, MLSMR starter and 10KST1 sets, primary screen (AID 487;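 active means visually confirmed hit in the image check and inhibition above 20%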;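 on inhibition: signal is fraction of cell area covered by stained E-selectin grains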;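 on nuclei count: 100% = median nuclei count of all wells on the same plate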); settings: HUVEC TNFalpha-induced E-selectin immunofluorescence imaging, at 2 µM; inhibition: stronger effect = higher value; nuclei count: measured here: cell number, toxicity
[4] = biological target: Voltage-gated potassium channel subunit beta-2 (Rattus norvegicus) (UniProt P62483); assay: inhibitors of rat Kvbeta2 reductase activity – biochemical, NADPH fluorescence, primary screen (AID 622;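 active means fluorescence slope higher than the sample average by over 3 SD, cut at about -0.22 in these data, passing the limit was not always enough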;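 further: slope of raw intensity against log time taken from 70 to 1610 s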); settings: recombinant KvBeta, 4-cyanobenzaldehyde reduction, at 10 µM, stronger effect = higher value
[5] = biological target: Voltage-gated potassium channel subunit beta-2 (Rattus norvegicus) (UniProt P62483); assay: enhancers of rat Kvbeta2 NADPH turnover – biochemical, NADPH fluorescence, primary screen (AID 623;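 active means NADPH fluorescence slope more negative than the mean of all samples by about 3 SD, 99.7% confidence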;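 further: fluorescence intensity change per second fitted from 20 to 320 s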); settings: Recombinant KvBeta, NADPH fluorescence decrease slope, 10 min; at 10 µM; stronger effect = lower value
[6] = biological target: Alpha-2C adrenergic receptor (Homo sapiens) (UniProt P18825); assay: compounds altering alpha2C-coupled GIRK flux – cell-based, HEK293 alpha2C/GIRK1/2, thallium flux, primary screen (AID 624;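 active means fluorescence slope after compound addition differing from the mean of all screened samples at 99.7% confidence, in either direction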;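 further: slope of fluorescence ratio to pre-addition baseline per second over 15 to 24 s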); settings: thallium flux BTC fluorescence, at 10 µM, actives lie on both sides
[7] = blockers of RIG-like receptor reporter activation – cell-based, Sendai virus stimulus, luciferase, 10K MLSCN set, TLR/RLR signaling modifier project, primary screen (AID 602276;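 active means inhibition at or above 50% at 10 µM; inactive means inhibition below 50%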;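 further: firefly luciferase from ISG56 promoter only with Renilla not read in this screen; 0% = Sendai virus plus DMSO and 100% = medium plus DMSO without virus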); settings: HEK293 RL24 IRF3 luciferase reporter, at 10 µM, stronger effect = higher value
[8] = TLR3 IRF3 reporter activation blockers – cell-based, poly I:C stimulus, luciferase, 10K MLSCN set, primary screen (AID 602277;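 active means inhibition of the reporter signal at or above 50%; inactive means inhibition below 50%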); settings: HEK293-TLR3 RL24 IRF3 luciferase reporter, at 10 µM, stronger effect = higher value

Chain of Voltage-gated potassium channel subunit beta-2 (Rattus norvegicus) (P62483 whole entry, looked up): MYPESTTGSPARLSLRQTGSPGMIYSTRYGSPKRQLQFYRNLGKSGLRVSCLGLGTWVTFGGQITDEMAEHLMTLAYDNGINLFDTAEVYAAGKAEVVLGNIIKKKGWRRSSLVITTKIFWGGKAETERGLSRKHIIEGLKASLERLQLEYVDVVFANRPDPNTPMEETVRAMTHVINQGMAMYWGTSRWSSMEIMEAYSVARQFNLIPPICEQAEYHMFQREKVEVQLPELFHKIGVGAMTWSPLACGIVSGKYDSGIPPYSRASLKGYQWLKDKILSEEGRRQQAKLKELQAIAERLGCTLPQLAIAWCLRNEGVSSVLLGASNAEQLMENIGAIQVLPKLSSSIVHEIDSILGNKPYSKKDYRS
Chain of Alpha-2C adrenergic receptor (Homo sapiens) (P18825 whole entry, looked up): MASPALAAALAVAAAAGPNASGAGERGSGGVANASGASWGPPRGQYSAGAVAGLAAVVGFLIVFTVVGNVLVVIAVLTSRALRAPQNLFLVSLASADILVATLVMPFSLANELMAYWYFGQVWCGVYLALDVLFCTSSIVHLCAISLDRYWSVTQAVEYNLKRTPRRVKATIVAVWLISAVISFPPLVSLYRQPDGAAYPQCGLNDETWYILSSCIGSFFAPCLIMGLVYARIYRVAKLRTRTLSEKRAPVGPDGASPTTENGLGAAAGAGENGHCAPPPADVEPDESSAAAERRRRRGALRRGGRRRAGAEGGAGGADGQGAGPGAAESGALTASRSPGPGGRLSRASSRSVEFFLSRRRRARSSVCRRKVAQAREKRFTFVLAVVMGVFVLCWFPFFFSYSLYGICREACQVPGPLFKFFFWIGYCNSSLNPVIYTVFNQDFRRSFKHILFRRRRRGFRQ

SMILES	cell count [1]	inhibition [1]	inhibition of aggregation [2]	nuclei count [2]	inhibition [3]	nuclei count [3]	fluorescence slope [4]	NADPH fluorescence slope [5]	slope [6]	inhibition [7]	inhibition [8]
CCCn1cc(C(CC(=O)O)C(=O)O)c2ccccc21 (stereo unspecified)	319	0.2% (inactive)	11% (inactive)	97.5%	-112% (inactive)	126%	-0.399 (inactive)	-3.1e-05 (inactive)	0.00576 (inactive)	13.9% (inactive)	17.2% (inactive)
COc1ccc(-c2nnc(SCC(=O)NC(=O)NCc3ccco3)o2)cc1	417	5.6% (inactive)	-7.4% (inactive)	102%	–	157%	-0.455 (inactive)	9.2e-05 (inactive)	0.00577 (inactive)	18.6% (inactive)	24.4% (inactive)
Cc1ccc(-c2nnn(CC(=O)N(Cc3ccco3)C(C(=O)NC(C)(C)C)c3cccs3)n2)o1 (stereo unspecified)	643	3.5% (inactive)	4.8% (inactive)	85.8%	-43.9% (inactive)	117%	-0.595 (inactive)	-7.2e-05 (inactive)	0.00341 (inactive)	9.52% (inactive)	12.3% (inactive)
COc1ccc(-n2c(Cc3cccn3C)nnc2SCC(=O)Nc2cccc(OC)c2)cc1	545	0.5% (inactive)	5.4% (inactive)	93.7%	-28.8% (inactive)	90.2%	-0.632 (inactive)	2.3e-05 (inactive)	0.00546 (inactive)	-1.72% (inactive)	5.53% (inactive)
Cn1c(=O)c2c(nc(NCCNC(=O)c3ccco3)n2Cc2ccccc2Cl)n(C)c1=O	424	7.1% (inactive)	1.7% (inactive)	98.3%	–	136%	-0.354 (inactive)	-2.6e-05 (inactive)	0.00598 (inactive)	-7.85% (inactive)	2.32% (inactive)
O=c1[nH]c2sc3c(c2c2nncn12)CCCC3	420	11.2% (inactive)	13.5% (inactive)	108%	-112% (inactive)	111%	-0.499 (inactive)	-0.000261 (inactive)	0.00486 (inactive)	7.28% (inactive)	-10% (inactive)
CCc1ccccc1NC(=O)c1ccoc1C	399	2.4% (inactive)	0.7% (inactive)	97.9%	-12.3% (inactive)	99.5%	-0.493 (inactive)	-5.8e-05 (inactive)	0.00456 (inactive)	13.9% (inactive)	17.6% (inactive)
Cc1ccc(-c2ccc(=O)n(CC(=O)NCCCN3CCCCC3C)n2)cc1 (stereo unspecified)	397	5% (inactive)	3% (inactive)	98.2%	14.8% (inactive)	96%	-0.497 (inactive)	-1.9e-05 (inactive)	0.0058 (inactive)	11.3% (inactive)	21.8% (inactive)
COc1ccc(N2C(=O)CC(N3CCCC4CCCCC43)C2=O)cc1 (stereo unspecified)	577	-11.4% (inactive)	3.7% (inactive)	107%	-13.4% (inactive)	79.8%	-0.423 (inactive)	-3.7e-05 (inactive)	0.00354 (inactive)	8.26% (inactive)	35.7% (inactive)
COc1ccccc1OCC(=O)N1CCN(c2ccccc2OC)CC1	471	3% (inactive)	5.3% (inactive)	108%	35.1% (inactive)	107%	-0.6 (inactive)	-1.5e-05 (inactive)	0.00684 (inactive)	-19.3% (inactive)	-1.87% (inactive)
CCOC(=O)c1cnn(-c2cc(C)c3cc(C)cc(C)c3n2)c1N	494	9% (inactive)	-9.8% (inactive)	110%	–	152%	-0.545 (inactive)	2e-05 (inactive)	0.00906 (inactive)	-17.1% (inactive)	-21.2% (inactive)
Cc1ccc(-c2noc(CCC(=O)N3CCN(c4cccc(C(F)(F)F)c4)CC3)n2)cc1	647	7.6% (inactive)	-10.2% (inactive)	95.8%	-36.9% (inactive)	111%	-0.391 (inactive)	-5.4e-05 (inactive)	0.00562 (inactive)	9.01% (inactive)	6.71% (inactive)
COC(=O)c1ccccc1NC(=O)CC(NCc1ccccc1)C(=O)O (stereo unspecified)	619	-5% (inactive)	-34.3% (inactive)	124%	-21.4% (inactive)	116%	-0.418 (inactive)	-8.7e-06 (inactive)	0.00289 (inactive)	-10.8% (inactive)	16.2% (inactive)
CC(C)(C)OC(=O)N1CCCC1C(=O)N1CCc2ccccc21 (stereo unspecified)	411	5.6% (inactive)	-0.3% (inactive)	103%	-19.6% (inactive)	104%	-0.614 (inactive)	-1.2e-06 (inactive)	0.00514 (inactive)	10.9% (inactive)	33.9% (inactive)
Cc1noc(C)c1CSc1ccccc1C(=O)N1CCN(c2ccccc2)CC1	427	-1.2% (inactive)	-3.3% (inactive)	95.9%	14.6% (inactive)	105%	-0.482 (inactive)	1.7e-05 (inactive)	0.00481 (inactive)	1.46% (inactive)	7.95% (inactive)
O=C(NCCC1=CCCCC1)C1CCN(C(=O)Nc2ccccc2)CC1	206	-6.2% (inactive)	-13.3% (inactive)	92.3%	5.2% (inactive)	84.8%	-0.439 (inactive)	-5.1e-05 (inactive)	0.00392 (inactive)	2.99% (inactive)	21.5% (inactive)
CCN(CC)CCn1c(=N)n(CCO)c2ccccc21	592	0.2% (inactive)	19.1% (inactive)	95.6%	-30.1% (inactive)	91.5%	-0.376 (inactive)	1.5e-05 (inactive)	0.00357 (inactive)	7.52% (inactive)	39.8% (inactive)
CC1CCN(C(=O)CN2C(=O)C(C)(C)Oc3ccc(C(=O)NC4CCCC4)cc32)CC1	458	0.3% (inactive)	-4.6% (inactive)	84.4%	-83.6% (inactive)	117%	-0.503 (inactive)	-1.2e-05 (inactive)	0.00666 (inactive)	-6.8% (inactive)	14.6% (inactive)
CCOc1ccc(Nc2nc(Cc3nnc(SCC(N)=O)o3)cs2)cc1	453	6.7% (inactive)	-0.8% (inactive)	104%	–	154%	-0.608 (inactive)	-2.2e-05 (inactive)	0.00638 (inactive)	9.26% (inactive)	14% (inactive)
Cc1ccc2cc3cc(C(=O)N4CC(C)CC(C)C4)oc3nc2c1 (stereo unspecified)	654	-3.9% (inactive)	14.3% (inactive)	86.4%	-77% (inactive)	110%	-0.597 (inactive)	7.7e-06 (inactive)	0.00635 (inactive)	2.56% (inactive)	-64.4% (inactive)
CSCCC(NC(=O)OC(C)(C)C)C(=O)NC(CC(C)C)C(N)=O (stereo not drawn) (Boc-Met-Leu-NH2; configuration not given here)	396	-2.1% (inactive)	-0.6% (inactive)	114%	7.9% (inactive)	101%	-0.577 (inactive)	3.1e-05 (inactive)	0.00653 (inactive)	5.67% (inactive)	22% (inactive)
O=C1NC(Nc2ccccn2)(C(F)(F)F)C(=O)N1c1ccc(F)cc1 (stereo unspecified)	483	-1.9% (inactive)	-9.8% (inactive)	110%	-79.1% (inactive)	111%	-0.582 (inactive)	-4.6e-05 (inactive)	0.00277 (inactive)	13.9% (inactive)	6.37% (inactive)
COc1ccc(C2C3=C(CCCC3=O)Nc3nc(SCc4ccccc4)nn32)cc1OC (stereo unspecified)	665	-12.9% (inactive)	9.2% (inactive)	91.2%	32.2% (inactive)	105%	-0.335 (inactive)	-6.9e-05 (inactive)	0.00626 (inactive)	6.77% (inactive)	14.4% (inactive)
O=C(c1ccc(S(=O)(=O)N2CCOCC2)cc1)N(c1ccc(F)cc1)C1C=CS(=O)(=O)C1 (stereo unspecified)	774	-19.7% (inactive)	30.2% (inactive)	111%	-74.8% (inactive)	107%	-0.288 (inactive)	1.6e-05 (inactive)	0.0046 (inactive)	3.76% (inactive)	13.3% (inactive)
CCN(CC)S(=O)(=O)c1ccc(NC2CCCc3ccccc32)nc1 (stereo unspecified)	451	7.1% (inactive)	15.4% (inactive)	103%	–	163%	-0.594 (inactive)	-3e-05 (inactive)	0.00558 (inactive)	11.9% (inactive)	17.1% (inactive)
CCn1c(SCC(=O)NC)nnc1C(C)C	718	-11.9% (inactive)	-4.5% (inactive)	99.7%	-17.9% (inactive)	104%	-0.307 (inactive)	-5.6e-05 (inactive)	0.0053 (inactive)	12.7% (inactive)	0.106% (inactive)
